Results on eleven sequences are retold here after article PMC5700166.

Where a chain is given by its changes, count along the chain named.

Holding throughout (experiment): protein-binding microarray (PBM); PBM: ~300 nM protein, 6 mM HEPES pH 7.8, 80 mM KCl, 0.5 mM EDTA, 0.5 mM EGTA, 6% glycerol, 35 ng/ul poly-dIdC, 1% milk, 1 h, room temperature; Ap Aiptasia and Nv Nematostella (sea anemones) / Co Capsaspora / Aq Amphimedon (sponge) / Dm Drosophila / Hu human; RHD is the Rel homology domain; high values mean tight binding
What all share (conditions): dsDNA, one strand shown

Test [1] deals with T1, GST-Ap-NF-kB RHD (Exaiptasia pallida (Aiptasia), UniProt A0A913YAJ5 2-422).
T1 sequence: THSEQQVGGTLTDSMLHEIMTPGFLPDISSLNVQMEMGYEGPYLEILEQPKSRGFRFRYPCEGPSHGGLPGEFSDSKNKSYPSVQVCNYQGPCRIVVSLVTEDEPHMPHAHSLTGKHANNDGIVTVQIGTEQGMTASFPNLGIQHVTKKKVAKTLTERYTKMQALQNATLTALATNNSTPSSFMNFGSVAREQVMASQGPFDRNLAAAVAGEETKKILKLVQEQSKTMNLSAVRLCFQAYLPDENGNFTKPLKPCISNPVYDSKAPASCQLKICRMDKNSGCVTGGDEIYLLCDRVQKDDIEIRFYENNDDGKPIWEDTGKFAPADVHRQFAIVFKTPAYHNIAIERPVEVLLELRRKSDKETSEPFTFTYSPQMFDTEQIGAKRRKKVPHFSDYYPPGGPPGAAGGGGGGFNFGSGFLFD

Test [2] has as its target T2, GST-Nv-NF-kB (Cys allele) (Nematostella vectensis, UniProt E5G601 2-411).
T2 sequence: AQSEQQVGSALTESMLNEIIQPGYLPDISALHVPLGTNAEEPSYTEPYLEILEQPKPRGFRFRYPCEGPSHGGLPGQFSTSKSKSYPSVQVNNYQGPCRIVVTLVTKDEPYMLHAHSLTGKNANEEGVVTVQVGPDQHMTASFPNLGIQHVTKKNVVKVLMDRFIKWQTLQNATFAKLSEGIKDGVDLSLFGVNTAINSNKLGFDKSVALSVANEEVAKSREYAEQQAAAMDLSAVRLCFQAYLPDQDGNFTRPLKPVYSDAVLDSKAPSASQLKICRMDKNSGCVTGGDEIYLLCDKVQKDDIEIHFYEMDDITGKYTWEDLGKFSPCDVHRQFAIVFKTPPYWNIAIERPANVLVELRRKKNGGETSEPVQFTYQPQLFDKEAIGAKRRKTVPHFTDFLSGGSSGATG

The target in test [3] is T3, GST-Nv-NF-kB (Ser allele) (Nematostella vectensis, UniProt A7UNT2 2-411).
T3 sequence: T2 sequence with Q21R, C66S, S207N, E215Q, V217A, E225K, A268E, D399E

Test [4] addresses T4, GST-Co-NF-kB (Capsaspora owczarzaki, UniProt F1ARL5 200-546).
T4 sequence: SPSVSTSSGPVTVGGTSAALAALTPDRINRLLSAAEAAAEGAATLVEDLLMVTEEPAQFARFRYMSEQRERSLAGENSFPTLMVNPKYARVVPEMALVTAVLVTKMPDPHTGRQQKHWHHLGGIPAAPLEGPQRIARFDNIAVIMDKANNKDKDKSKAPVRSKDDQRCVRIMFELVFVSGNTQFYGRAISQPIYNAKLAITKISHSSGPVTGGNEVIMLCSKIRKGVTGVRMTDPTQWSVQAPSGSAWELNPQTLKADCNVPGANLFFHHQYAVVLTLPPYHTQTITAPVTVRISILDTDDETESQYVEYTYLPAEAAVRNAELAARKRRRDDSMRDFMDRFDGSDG

The target of test [5] is T5, GST-Dm-Relish (Drosophila melanogaster, UniProt Q94527 99-473).
T5 sequence: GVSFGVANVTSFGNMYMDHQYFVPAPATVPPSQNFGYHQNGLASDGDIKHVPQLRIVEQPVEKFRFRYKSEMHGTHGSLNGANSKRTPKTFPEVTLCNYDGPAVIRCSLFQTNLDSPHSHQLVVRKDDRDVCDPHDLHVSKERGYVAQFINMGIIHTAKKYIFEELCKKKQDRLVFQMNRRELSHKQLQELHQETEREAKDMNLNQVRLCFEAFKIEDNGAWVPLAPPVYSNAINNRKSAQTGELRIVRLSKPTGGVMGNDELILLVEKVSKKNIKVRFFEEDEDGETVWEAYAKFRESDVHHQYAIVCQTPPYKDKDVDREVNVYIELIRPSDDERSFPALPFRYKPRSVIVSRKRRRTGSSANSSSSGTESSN

Test [6] concerns the target T6, GST-Aq-NF-kB (Amphimedon queenslandica, UniProt A9Y5G7 2-389).
T6 sequence: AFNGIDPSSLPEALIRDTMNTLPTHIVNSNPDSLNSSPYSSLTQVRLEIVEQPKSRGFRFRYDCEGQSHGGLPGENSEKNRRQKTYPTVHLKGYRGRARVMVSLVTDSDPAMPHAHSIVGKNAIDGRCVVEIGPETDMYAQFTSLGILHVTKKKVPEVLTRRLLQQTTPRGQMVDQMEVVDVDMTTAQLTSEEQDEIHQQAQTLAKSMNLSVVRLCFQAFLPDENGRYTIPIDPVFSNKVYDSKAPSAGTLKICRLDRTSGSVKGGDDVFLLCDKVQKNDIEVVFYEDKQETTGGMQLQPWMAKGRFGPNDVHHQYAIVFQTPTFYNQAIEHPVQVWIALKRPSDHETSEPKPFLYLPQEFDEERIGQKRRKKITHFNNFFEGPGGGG

The target of test [7] is GST-Hu-p50 (Homo sapiens, UniProt P19838 7-356).
GST-Hu-p50, sequence (P19838 7-356): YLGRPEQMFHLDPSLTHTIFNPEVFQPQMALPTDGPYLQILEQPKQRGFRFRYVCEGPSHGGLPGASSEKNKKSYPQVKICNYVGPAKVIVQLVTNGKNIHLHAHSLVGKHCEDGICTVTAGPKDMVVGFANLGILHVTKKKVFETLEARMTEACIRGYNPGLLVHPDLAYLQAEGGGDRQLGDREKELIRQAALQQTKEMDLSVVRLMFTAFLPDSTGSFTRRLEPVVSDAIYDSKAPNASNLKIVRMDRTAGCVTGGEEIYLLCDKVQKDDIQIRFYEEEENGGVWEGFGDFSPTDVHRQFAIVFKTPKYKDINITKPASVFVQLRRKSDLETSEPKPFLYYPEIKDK

In the case of “CCGATTAACATCAGGGGCTTTTATGATGTTAATCGGGTCTTGATTCGCTTGACGCTGCTG”, the binding signal in test [1] came to 6.92 z-score; in test [2] it was 9.51 z-score; in test [3] it was 7.11 z-score; in test [4], 1.53 z-score; in test [5], 7.16 z-score; in test [6], 7.6 z-score. This sequence also displayed a binding signal in test [7] of 6.51 z-score.
“CCGATTAACATCAGGCATCCCCATGATGTTAATCGGGTCTTGATTCGCTTGACGCTGCTG”: the binding signal in test [1] turned out to be 3.84 z-score; in test [2] it was 2.84 z-score; in test [3] it was 3.73 z-score; in test [4], 1.82 z-score; in test [5], 3.01 z-score; in test [6], 2.63 z-score. The binding signal in test [7] turned out to be 2.9 z-score.
“CCGATTAACATCAAAATCCCAGGTGATGTTAATCGGGTCTTGATTCGCTTGACGCTGCTG”: the binding signal came to 2.06 z-score in test [1]; 1.42 z-score in test [2]; 1.85 z-score in test [3]; 1.6 z-score in test [4]; 5.57 z-score in test [5]; 2.06 z-score in test [6]. Further, in test [7], the binding signal was found to be 3.17 z-score.
As to “CCGATTAACATCAGGGGAAACTATGATGTTAATCGGGTCTTGATTCGCTTGACGCTGCTG”, the binding signal in test [1] is 6.82 z-score; in test [2], 7.81 z-score; in test [3], 10.9 z-score; in test [4] it was 9.61 z-score; in test [5], 3.46 z-score; in test [6], 5.53 z-score. In addition, the binding signal in test [7] is 6.14 z-score.
In the case of “CCGATTAACATCAGAAAATACCCTGATGTTAATCGGGTCTTGATTCGCTTGACGCTGCTG”, the binding signal in test [1] came to 5.86 z-score; in test [2], 8.27 z-score; in test [3], 7.72 z-score; in test [4] it was 1.93 z-score; in test [5] it was 6.76 z-score; in test [6], 7.37 z-score. This sequence also registered a binding signal in test [7] of 6.32 z-score.
For the sequence “CCGATTAACATCAAAAAACCACCTGATGTTAATCGGGTCTTGATTCGCTTGACGCTGCTG”, the binding signal came to 4.79 z-score in test [1]; 5.1 z-score in test [2]; 7.1 z-score in test [3]; 1.37 z-score in test [4]; 8.7 z-score in test [5]; 5.41 z-score in test [6]. Also, the binding signal in test [7] worked out at 6.81 z-score.
Take “CCGATTAACATCACCAAATCCCCTGATGTTAATCGGGTCTTGATTCGCTTGACGCTGCTG”: the binding signal in test [1] worked out at 6.97 z-score; in test [2], 6.55 z-score; in test [3], 9.44 z-score; in test [4], 3.02 z-score; in test [5], 4.48 z-score; in test [6], 4.54 z-score. Moreover, in test [7], the binding signal came to 6.6 z-score.
Turning to “CCGATTAACATCAGGGGTACCCCTGATGTTAATCGGGTCTTGATTCGCTTGACGCTGCTG”, the binding signal was determined as 7.75 z-score in test [1]; 3.69 z-score in test [2]; 2.78 z-score in test [3]; 6.06 z-score in test [4]; 5.81 z-score in test [5]; 6.3 z-score in test [6]. Moreover, in test [7], the binding signal was 3.73 z-score.
Regarding “CCGATTAACATCAGGGAGGGAAATGATGTTAATCGGGTCTTGATTCGCTTGACGCTGCTG”, the binding signal in test [1] came out at 2.6 z-score; in test [2], 4.76 z-score; in test [3], 3.78 z-score; in test [4] it was 3.79 z-score; in test [5], 1.23 z-score; in test [6], 3.72 z-score. The sequence also yielded a binding signal in test [7] of 2.8 z-score.
With “CCGATTAACATCAGGGGAGGTAATGATGTTAATCGGGTCTTGATTCGCTTGACGCTGCTG”, the binding signal in test [1] was 2.69 z-score; in test [2], 2.66 z-score; in test [3], 4.61 z-score; in test [4], 3.71 z-score; in test [5], 1.22 z-score; in test [6], 2.71 z-score. The same sequence showed a binding signal in test [7] of 2.14 z-score.
For the sequence “CCGATTAACATCAGGGGACTTACTGATGTTAATCGGGTCTTGATTCGCTTGACGCTGCTG”, the binding signal in test [1] is 5.97 z-score; in test [2] it was 5.56 z-score; in test [3], 5.43 z-score; in test [4] it was 2.17 z-score; in test [5] it was 8.32 z-score; in test [6], 5.66 z-score. The sequence further returned a binding signal in test [7] of 5.68 z-score.
